PubChem BioAssay (NCI)
Compounds without any hit were thinned out: in the full panel of roughly 79,000, 15% have a hit. No stated cut-off is given here; in the data, active means growth inhibition above about 70%; inactive means the rest.

What was measured:
[1] = NCI Yeast Anticancer Drug Screen. Data for the rad50 strain (AID 155);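 further: 0% = growth of vehicle-only cultures of the same strain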; conditions: S. cerevisiae rad50 strain growth inhibition; at 50.0 µM; hits give high values
Outline: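 Relative growth inhibition (compound vs vehicle) was measured in yeast with a defined repair-gene alteration.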

[2] = NCI Yeast Anticancer Drug Screen. Data for the mec2-1 strain (AID 157); conditions: S. cerevisiae mec2-1 strain, at 50.0 µM, hits give high values
Outline: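 Mutant yeast (mec2-1) grown with compound; growth inhibition relative to vehicle control reported.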

[3] = NCI Yeast Anticancer Drug Screen. Data for the sgs1 mgt1 strain (AID 161);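 further: 0% = growth of cultures given vehicle only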; conditions: S. cerevisiae sgs1 mgt1 strain, at 50.0 µM, hits give high values
Outline: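 This yeast growth screen uses a strain with defined DNA-repair lesions; compound-treated growth is compared with vehicle-treated growth.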

[4] = NCI Yeast Anticancer Drug Screen. Data for the cln2 rad14 strain (AID 165);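 further: 0% = growth equal to vehicle treated cultures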; conditions: S. cerevisiae cln2 rad14 strain, at 50.0 µM, hits give high values
Outline: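 Readout is yeast growth inhibition versus vehicle-treated controls, using a strain with cln2 and rad14 alterations exposed to compound.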

[5] = NCI Yeast Anticancer Drug Screen. Data for the bub3 strain (AID 167); conditions: S. cerevisiae bub3 mutant strain, at 50.0 µM, hits give high values
Outline: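 Screening used yeast with an engineered genetic alteration affecting cell cycle control. Compound-exposed cultures were compared with vehicle cultures, and reduced growth was taken as inhibition.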

[6] = NCI Yeast Anticancer Drug Screen. Data for the mlh1 rad18 strain (AID 175); conditions: S. cerevisiae mlh1 rad18 strain growth inhibition; at 50.0 µM; hits give high values
Outline: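 Genetically defined yeast (DNA repair-deficient) exposed to compounds; growth inhibition determined relative to vehicle.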

Measured: growth inhibition

O=[N+]([O-])c1cccc([As](=O)(O)c2ccc(O)c([N+](=O)[O-])c2)c1
inactive: [1] 5.6% | [2] 10.2% | [3] 15.1% | [4] -4.3% | [5] 20.4% | [6] 4.65%

COc1ccc2c(c1)CC(CN1CCC3(CC1)C(=O)N(C)CN3c1ccccc1)O2 (stereo unspecified)
inactive: [1] -24.6% | [2] 0.95% | [3] -19.7% | [4] -27.4% | [5] 0.45% | [6] -9.8%

O=C1NC(=O)C(=Cc2ccccn2)C(=O)N1
inactive: [1] -0.95% | [2] -25% | [3] -0.45% | [4] 18.6% | [5] -6.4% | [6] 2.3%

O=C1NC2(CCCC2)C(=O)N1CCCN(CCCl)CCCl
inactive: [1] 2.75% | [2] 12.9% | [3] 25.1% | [4] -37.3% | [5] 7.35% | [6] 3.2%

O=C(Nc1cccc(Cl)c1Cl)C(Cl)(Cl)Cl
inactive: [1] 11.8% | [2] 20.9% | [3] 19.4% | [4] 6.35% | [5] 31.2% | [6] 28.8%

CC(C)OP(=O)(NC(=S)c1ccccc1)OC(C)C
inactive: [1] 19.1% | [2] 21% | [3] 36.4% | [4] 11.4% | [5] 13.8% | [6] 13.9%

O=[Se](=O)(O)O
inactive: [1] -45% | [2] -20.2% | [3] -8.4% | [4] -74.7% | [5] -12.6% | [6] -14.5%

O=C1CN2CCC1CC2
inactive: [1] 10.3% | [2] -47% | [3] -3.25% | [4] 12.6% | [5] -23.2% | [6] 10.8%

Nc1nc(=S)nc(N)[nH]1
inactive: [1] 21.6% | [2] 11.2% | [3] -7.9% | [4] -18.5% | [5] 14.6% | [6] -2.5%

CCOC(=O)C(Cc1c[nH]c2ccccc12)NC(=O)/C=C/N(CCCl)CCCl (stereo unspecified)
inactive: [1] 9.25% | [2] 9.95% | [3] 17% | [4] 0.25% | [5] -14.5% | [6] 22.2%

CN1CCN(c2cc3nsnc3c3nsnc23)CC1
inactive: [1] 0.3% | [2] -7.3% | [3] -15.1% | [4] 8.6% | [5] -12.7% | [6] 18.1%

[N-]=[N+]=C1C(=O)C2CC3CC1CC2C3 (stereo unspecified)
inactive: [1] -3.55% | [2] 12.7% | [3] -9.35% | [4] 8.55% | [5] 1.9% | [6] 1.5%

O=C(c1ccccc1)N1CC1
inactive: [1] 6.1% | [2] 33.9% | [3] -22.1% | [4] 35.5% | [5] -3.8% | [6] 0.35%

C=C1C(=O)OC2CCN3CC=C(COC(=O)C(C)(O)C4(CO4)C1C)C23 (stereo unspecified)
inactive: [1] 11.1% | [2] 0.95% | [3] -20.9% | [4] -12.8% | [5] -35.5% | [6] -59.5%

CCOP(=O)(OCC)/C(C#N)=C/c1cccc(OC)c1
inactive: [1] 57.5% | [2] 46.7% | [3] 45.6% | [4] 16.9% | [5] 30.8% | [6] 63%

CC(C)CN(CC(C)C)[N+](=O)[O-]
inactive: [1] -6.25% | [2] 1.45% | [3] -17.8% | [4] 4.05% | [5] 6.05% | [6] -12.7%

CCCCCC(=O)c1c(O)cc2c(c1O)C(=O)c1c(O)cc(O)cc1C2=O
inactive: [1] 10.2% | [2] 2.25% | [3] 6.1% | [4] 10.3% | [5] 8.35% | [6] -5.7%

CCOP(=O)(OCC)/C(C#N)=C/c1ccco1
inactive: [1] -2.55% | [2] -25.4% | [3] -9.65% | [4] 21.8% | [5] -16.5% | [6] -21.8%

CCCCOP(=S)(N1CCCCC1)N1CCCCC1
inactive: [1] -8.15% | [2] 3.5% | [3] 5.75% | [4] 8.3% | [5] 2.6% | [6] 0.95%

O=P1(N(CCCl)CCCl)NCCCO1 (stereo unspecified)
inactive: [1] -8.1% | [2] -32.2% | [3] -6.1% | [4] 4.8% | [5] -15.2% | [6] -7.05%

N.N.N.N.O=C([O-])CCl.O=C([O-])CCl.[Co+3].[O-][Cl+3]([O-])([O-])[O-]
inactive: [1] -32.1% | [2] -0.45% | [3] -30.4% | [4] 26.7% | [5] -6.5% | [6] -17.5%
